# Screens as filed in PubChem.
# Lamin A splicing – modulators of lamin A splicing; HeLa LMNA splicing GFP/RFP minigene ratio, 48 h; Potency, µM (doses to about 46.1 µM), hits mostly inhibitors; 0.01% of 200,000 active; AID 1487; active = well fitted inhibition curve with a large enough effect in the signal ratio, with a control signal flat, not every such curve was filed as active; inconclusive = small, poorly fitted or top-dose-only effect, or effect the other way, or a change in a side signal; the % refers to the signal ratio
#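 S3 HeLa stable clones carrying a lamin A-EGFP splicing minigene plus DsRed2 were seeded at 600 cells/well in Opti-MEM with 2% FBS, pin-dosed and incubated 48 h at 37°C. Acumen cytometry (488 nm) gave the GFP/RFP total-intensity ratio.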
# HPGD block – inhibitors of human 15-hydroxyprostaglandin dehydrogenase (HPGD); Potency, µM, most hits filed as inhibitors; purified HPGD, NADH fluorescence kinetic, PGE2 substrate; P15428; 4.3% of 150,000 active; active = well fitted inhibition curve with a large enough effect, not every such curve was filed as active; inconclusive = small, poorly fitted or top-dose-only effect, or another doubt; inactive = no such curve, though single readings can be large or run the other way
# Target sequence (P15428 whole entry, looked up): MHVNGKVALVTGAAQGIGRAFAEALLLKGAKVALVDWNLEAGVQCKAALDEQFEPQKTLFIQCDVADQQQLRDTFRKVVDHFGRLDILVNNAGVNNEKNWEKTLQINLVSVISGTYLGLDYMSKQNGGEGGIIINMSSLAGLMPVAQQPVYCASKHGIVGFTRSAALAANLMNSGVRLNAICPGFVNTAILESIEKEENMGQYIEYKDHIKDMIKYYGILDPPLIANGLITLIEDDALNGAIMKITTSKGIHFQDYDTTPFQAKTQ
#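 20 nM HPGD preincubated 15 min at room temperature with compound in 50 mM Tris-HCl pH 8, 0.01% Tween 20. Started with 1 mM NAD+ and 30 uM prostaglandin E2; NADH fluorescence (360/450 nm) read 5 times over 30-s intervals, last minus first.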
# HttQ103 aggreg – inhibitors of mutant huntingtin aggregate formation in PC12 cells. PC12 HttQ103-GFP aggregates, Acumen cytometry, 40 h. Potency, µM (doses to about 46.1 µM), hits mostly inhibitors. 1.1% of 220,000 active. AID 1688; note: nearly all actives have a fitted effect of over 60% in size
#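 PC12 cells stably carrying ecdysone-inducible HTT exon 1 Q103–GFP were induced with tebufenozide (100 nM final) and treated with library compounds in titration. GFP aggregates in lysates were counted by laser scanning cytometry.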
# HTT ATP protect – Huntington cell model cytoprotection by ATP luminescence. PC12 HTT-Q103 induced, cytoprotection, ATP luminescence, 40 h. Potency, µM (titrated, usually from 56.4 µM), usual class: activators. 0.14% of 230,000 active; note: nearly all actives have a fitted effect of over 45% in size
#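 Compounds added alongside 100 nM tebufenozide, which induces toxic Q103 huntingtin exon 1-GFP in stable PC12 cells; surviving cells quantified by luminescent ATP measurement. Medium: phenol red-free DMEM, 5% equine and 5% calf serum.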
# Luc counter – Kinase-Glo luciferase inhibition (counter-screen); AID 1379; 0.28% of 200,000 active; Q27757; Potency, µM (top dose mostly 38.3 µM), hits mostly inhibitors; Kinase-Glo luciferase, ATP luminescence, 8 min; note: nearly all actives have a fitted effect of over 60% in size
#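 Substrate mix (final 50 mM imidazole pH 7.2, 50 mM KCl, 7 mM MgCl2, 10 uM ATP, 0.01% Tween 20, 0.05% BSA) plus pin-tool compound, then Kinase-Glo detection mix; 8 min ambient, luminescence read.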
# ALDH1A1 inh – ALDH1A1 (human) enzyme inhibition | P00352 | Purified ALDH1A1, NADH fluorescence, propionaldehyde substrate | Potency, µM (titrated, usually from 75.3 µM), actives largely listed as inhibitors | 7.3% of 220,000 active | AID 1030; active = well fitted inhibition curve with a large enough effect, not every such curve was filed as active; inconclusive = small, poorly fitted or top-dose-only effect, or another doubt; inactive = no such curve, though single readings can be large or run the other way
# Target sequence (P00352 whole entry, looked up): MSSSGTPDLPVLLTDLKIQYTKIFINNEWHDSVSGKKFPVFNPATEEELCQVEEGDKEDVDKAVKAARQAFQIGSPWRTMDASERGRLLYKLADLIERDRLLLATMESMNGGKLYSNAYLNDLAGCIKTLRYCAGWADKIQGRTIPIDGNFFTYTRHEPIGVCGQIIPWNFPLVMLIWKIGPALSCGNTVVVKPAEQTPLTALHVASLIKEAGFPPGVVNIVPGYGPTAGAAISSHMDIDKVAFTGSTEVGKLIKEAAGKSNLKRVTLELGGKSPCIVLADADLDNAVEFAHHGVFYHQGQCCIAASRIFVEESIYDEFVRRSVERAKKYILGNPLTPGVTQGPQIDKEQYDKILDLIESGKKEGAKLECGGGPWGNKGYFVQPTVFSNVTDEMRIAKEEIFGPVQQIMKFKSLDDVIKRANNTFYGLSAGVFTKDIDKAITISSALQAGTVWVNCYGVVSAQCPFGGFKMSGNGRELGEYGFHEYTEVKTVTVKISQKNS
# Hits are given with their value; i = inactive; ? = inconclusive; nt = not tested or not shown; [ ] = dose if it differs, or a comment. The list is not random: actives were taken first. Their share in the collection is about 9%. Unless noted, calls come from the whole dose curve; as a rule, active = well fitted curve in the direction sought with a large enough effect; inconclusive = small, poorly fitted or top-dose-only effect, or another doubt; inactive = no such curve, though single readings can be large; an effect the other way counts as inactive or inconclusive.
SMILES,Lamin A splicing,HPGD block,HttQ103 aggreg,HTT ATP protect,Luc counter,ALDH1A1 inh
C=CCN1C(=O)C2(/C(=C(\O)c3ccc4c(c3)OCCO4)C(=O)C(=O)N2CCCOC)c2ccccc21 (configuration not stated),i,i,i,i[0.074 µM],i,2.8µM
Cc1nnc(NC(=O)CSc2ccc(-c3ccco3)nn2)s1,nt,nt,i,i,i,7.08µM
N#CC1=C(N)SC(N)=C(C#N)C1c1cccc(O)c1,i,?,i,i,i,25.1µM
O=C(c1ccccc1)N1CCN(c2ccccc2F)CC1,i,i,i,i,i,i
N=C1SCC(=O)N1c1nc(-c2ccccc2)cs1,i,i,i,i,i,i
O=C(Nc1nnc(SCc2ccccn2)s1)C1CC(=O)N(c2ccccc2)C1 (configuration not stated),i,i,i,i[10 µM],i,?
S=c1[nH]ncc2ccccc12,i,nt,i,i[0.074 µM],nt,i
COc1ccc(NCC(=O)Nc2ccc(C#N)cc2)cc1Cl,i,i,i[9.22 µM],i,i,10µM
Cc1ccc(-n2nnnc2SCC(=O)N2CC(=O)Nc3ccccc32)cc1,i,?,i,i,i,11µM
COc1cc(OC)cc(C(=O)NCC(=O)OCC(=O)Nc2ncc(Cl)cc2Cl)c1,i[9.22 µM],nt,i,i,i,25µM
Cn1cc(C(N)=O)c2ccccc21,i,nt,i,i,i,i
CCCCn1c(N)c(N(CCOC)C(=O)CCc2ccc(OC)cc2)c(=O)[nH]c1=O,i,i,i,i[10 µM],i,i
O=C(CC(c1ccco1)C1CCCCC1=O)c1ccco1 (configuration not stated),i,i,i,i,i,25.1µM
CCOC(=O)COc1c(OC)cc(Cl)cc1C1NC(=O)NC(C)=C1C(C)=O (configuration not stated),i,i,i,i,i,i
COc1ccc(C(=O)CSc2n[nH]c(C)n2)cc1[N+](=O)[O-],nt,nt,i,nt,i,10µM
CCOc1ccc(N/C(=C(/C(Cl)=C(Cl)Cl)[N+](=O)[O-])n2cncn2)cc1,i,?,i[9.22 µM],i,i,?
COc1ccc(OC)c(CNC(=O)C2CCN(S(=O)(=O)N3CCCC3)CC2)c1,i,i,i,i,i,?
CCCn1c2c(c(O)c(C(=O)NCCCN(CC)CC)c1=O)CCCC2,i,i,i,i[10 µM],i,28.2µM
Cn1nc(C(F)(F)F)c(C(=O)Nc2ccc(C(F)(F)F)cc2)c1Cl,i,i,i,i,i,i
O=C(Nc1cccc(C(=O)O)c1)/C(=C\c1ccc2c(c1)OCO2)NC(=O)c1ccc(Br)o1,nt,nt,i,i,i,i
COc1ccc(-n2c(CNC(=O)c3ccc(S(=O)(=O)N4CCCC4)cc3)n[nH]c2=S)cc1,i,i,i,i,i,10µM
O=[N+]([O-])c1cc(Cl)ccc1NCCNS(=O)(=O)c1ccccc1,?,i,?,i[10 µM],i,?
CCCN(Cc1ccccc1)C(=S)Nc1cccc(C(F)(F)F)c1,?,i,i,i[10 µM],i,i
CCN(CC)c1ccc(NC(=O)COc2ccccc2C)cc1S(=O)(=O)Nc1ccccc1OC,i,28.2µM,i,i[10 µM],i,11.9µM
CC1=C(C)/C(=N\OC(=O)/C=C/c2ccccc2)C=CC1=O,i,i,?,i,i,i
SMILES,Lamin A splicing,HPGD block,HttQ103 aggreg,HTT ATP protect,Luc counter,ALDH1A1 inh
CN(Cc1ccccc1)c1ncc(C=O)s1,nt,nt,i,i,i,7.1µM
O=C1CCc2cc(S(=O)(=O)N3CCN(c4cccc(Cl)c4)CC3)ccc2N1,i,i,i,i,i,i
Cc1ccc(Cl)cc1NC(=O)CSC(N)=O,i,i,i,i,i,1.58µM
CC(=O)c1cc2c(cc1O)OC(C)(C)C=C2,nt,25µM,nt,i,i,?
ICCc1ccccc1,nt,10µM,nt,i,nt,3.5µM
O=[N+]([O-])c1cc(S(=O)(=O)NCCCN2CCOCC2)ccc1Cl,i,i,i,i[10 µM],i,i
COc1ccc(C2C(C#N)=C(N)SC(N)=C2C#N)cc1OC,i,15.8µM,i,i,i,28.2µM
Oc1c(N=NC(=S)Nc2ccccc2F)c2ccccc2n1Cc1ccc(Cl)cc1,?,nt,?,i[10 µM],i,10µM
COc1ccccc1CNC(=O)N/C=C/c1ccc(Cl)cc1,i[9.22 µM],nt,i,i,i,25µM
Cc1onc(-c2c(F)cccc2Cl)c1C(=O)OCn1nnc2ccccc2c1=O,?,12.6µM,i,i[10 µM],i,i
Cn1cc(C(=O)CCl)c2ccccc21,?,nt,i[9.22 µM],i[10 µM],i,0.063µM
COc1ccc(N2C(=O)C3CCCN3C2c2ccc(C)cc2)cc1 (configuration not stated),i,i,i,i,i,20µM
CCNC(=O)c1sc(=S)n(CC)c1N,i,18µM,i,i,i,?
CCOc1cc(C(=O)OCC(=O)NCc2ccco2)cc(OCC)c1OCC,i,i,i,i[10 µM],i,i
COc1ccccc1OCc1ccc(C(=O)N2N=C(C(F)F)CC2(O)C(F)F)o1 (configuration not stated),i,i,i,i,i,i
CC(=O)[C@H]1[C@H]2[C@H](C(=O)[C@@H]3OC[C@H]2O3)[C@@H]2c3ccccc3C=CN12,nt,nt,nt,i,nt,nt
O=C(CC1Sc2ccccc2NC1=O)Nc1cccc(-c2nnc3n2CCCCC3)c1 (configuration not stated),i,32µM,i,i[10 µM],i,i
CCCCn1c(=O)n(CC(O)c2ccccc2)c(=O)c2c1ncn2C1CCCC1 (configuration not stated),i,i,i,i[10 µM],i,10µM
O=[N+]([O-])c1ccc(SCCc2ccccn2)cc1,nt,nt,i[9.22 µM],i[10 µM],nt,nt
Cc1cccc(NC(=O)c2ccc(C3SCC(=O)N3CCc3ccccc3)cc2)c1 (configuration not stated),?,?,i,i[10 µM],i,?
Cc1cc(C)n(-c2ncccc2[N+](=O)[O-])n1,nt,nt,i[9.22 µM],i[10 µM],nt,i
O=C(/C(=C/O)N=Nc1ccccc1)c1cccs1,i,nt,i,i[10 µM],i,10µM
Cc1ccc(S(=O)(=O)c2cnc(-c3ccccc3)nc2N2CCCCC2)cc1,nt,nt,i[9.22 µM],i,i,12.6µM
CC1=Nc2ccc3ccccc3c2C1(C)C,i,nt,i,i[10 µM],i,i
CC(C)(C)NC(=O)C(c1ccncc1)N(Cc1cccs1)C(=O)Cn1nnc(-c2cccs2)n1 (configuration not stated),i,i,i,i,i,4.5µM
SMILES,Lamin A splicing,HPGD block,HttQ103 aggreg,HTT ATP protect,Luc counter,ALDH1A1 inh
O=C(COC(=O)C1CCN(S(=O)(=O)c2cccs2)CC1)c1ccc2c(c1)OCCO2,i,i,i,i,i,i
O=[N+]([O-])c1ccc(/C=N/Nc2nc(N3CCOCC3)nc(N3CCOCC3)n2)cc1,i,nt,?,?,i,i
O=C(COc1ccc(Cl)cc1Cl)N1CCCN(C(=O)COc2ccc(Cl)cc2Cl)CC1,i,i,i,i[10 µM],i,i
O=S(=O)(Nc1ccc(S(=O)(=O)N2CCCCC2)cc1)c1ccc(Br)s1,i,i,?,i,i,1.4µM
CCOC(=O)CSc1nc2c(sc(=S)n2-c2ccc(OCC)cc2)c(=O)[nH]1,nt,nt,i,i,i,?
CCOc1ccc(C(C)=O)cc1COc1ccc(-n2cnnn2)cc1,i,i,i,i,i,i
